Screens (PubChem BioAssay)
SDO1 yeast rescue – compounds rescuing growth of sdo1-depleted yeast, bone marrow failure model. S. cerevisiae sdo1-depleted JHY4D growth rescue, OD600 30 h; hits give high values; pdr5 snq2 efflux-pump mutant strain. z-score at 10 µM. AID 817. 140,000 compounds, 0.21% hits;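 active = z-score above 3 at both the 24 hr and the 30 hr optical density reads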;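 also: z-score against mean and SD of all compound wells on the same plate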
Plk1 PBD FP – Plk1 (human) PBD binding inhibition; P53350; Plk1 PBD phosphopeptide binding, fluorescence polarization; inhibition, %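 (tested at about 20 µM)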; 97,000 compounds, 0.13% hits; in the data active = inhibition above about 34%, passing the limit was not always enough
Pyk2 oligo antag – Pyk2 (human) oligomerization antagonism. Q293 cells, Pyk2 FERM NanoBiT luminescence; hits give low values. z-score (the deposit names both 25 µM and 10 µM). 99,000 compounds, 0.83% hits;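 active = Z-score of -3 or lower, scaled per plate to the spread of control and sample wells; inactive = z-score above -3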;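 also: negative z-score means lost luminescence so less FERM oligomerization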
PLK1 inh – blocks human PLK1 kinase activity | AID 619 | recombinant PLK1 kinase, TR-FRET peptide phosphorylation | 97,000 compounds, 0.53% hits | inhibition, % at 10 µM;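 active = inhibition of 50% or more in the single-concentration screen; inactive = inhibition below 50%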;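 also: 0% = DMSO max control and 100% = H-89 dihydrochloride min control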
Cav32 inh – human Cav3.2 channel inhibition, primary screen | O95180 | Cav3.2-expressing cells, Fluo-4 calcium fluorescence FDSS; hits give low values | B-score at 10 µM | 100,000 compounds, 4% hits | AID 449739;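 active = single-dose well whose peak fluorescence ratio is a statistical outlier from its plate by either plate-standardised score or position-corrected B-score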
DAT uptake mod – changed human dopamine transporter uptake under cocaine IC80; Q01959; LLC-PK1 hDAT cells, [14C]-dopamine uptake with cocaine IC80; actives deviate in either direction; B-score at 10 µM; 110,000 compounds, 1.3% hits;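 active = Z score or B-score, a plate-position-corrected score, falls beyond the plate's 99.7% confidence bounds, in either direction; inactive = both scores lie inside the 99.7% bounds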;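 also: scored against the spread of the other compound wells on the same plate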
* = called active by the depositor; [ ] = dose if it differs, or a comment. Shown are actives, neighbours in structure and some others; about 4.7% of the full set was active somewhere.

Screening CCOC(=O)N1CCC(=C2c3ccc(Cl)cc3CCc3cccnc32)CC1 returned SDO1 yeast rescue -2.07, Cav32 inh -4.71* and DAT uptake mod 2.34.
`CC(C)COC(=O)C(C#N)c1nc2ccccc2nc1N1CCN(Cc2ccccc2)CC1` (stereo not given) gave SDO1 yeast rescue -1.37, Plk1 PBD FP -9.5, Pyk2 oligo antag -1.28, PLK1 inh -12.4, Cav32 inh -3.96* and DAT uptake mod 0.76.
Screening CC1(C(=O)NC(=S)NNC(=O)c2ccncc2)CCCCC1 returned SDO1 yeast rescue 0.14.
Screening CCOC(=O)c1nn(-c2ccccc2)c(-c2ccccc2)c1C(=O)c1ccccc1 returned SDO1 yeast rescue -0.75, Plk1 PBD FP -7.2, Pyk2 oligo antag -3.45*, PLK1 inh -7.5, Cav32 inh 0.586 and DAT uptake mod -2.13.
For O=C(CSC1CC(=O)N(CC(c2ccccc2)c2ccccc2)C1=O)Nc1ccc(Cl)cc1 (stereo not given) the results were SDO1 yeast rescue -1.64, Plk1 PBD FP -6.9, Pyk2 oligo antag -1.28, PLK1 inh -12.1, Cav32 inh -7.44* and DAT uptake mod -0.39.
For COc1ccc(-n2c(SC)nnc2-c2c[nH]c3ccccc23)cc1 the results were SDO1 yeast rescue -1.49, Plk1 PBD FP -30.3, PLK1 inh 54.8*, Cav32 inh -1.6 and DAT uptake mod -0.0107.
Cc1ccc(NC(=O)CSc2nnc(Cc3cccn3C)n2-c2ccc(F)cc2)c(C)c1 was read as SDO1 yeast rescue -0.68, Plk1 PBD FP 3.5, PLK1 inh -4.2, Cav32 inh -10.2* and DAT uptake mod -0.966.
For COc1ccc(-c2noc(CCC(=O)N3CCN(c4cc(C)ccc4C)CC3)n2)cc1 the results were SDO1 yeast rescue -1.33, Plk1 PBD FP 13.4, Pyk2 oligo antag 1.29, PLK1 inh -10.7, Cav32 inh -6.91* and DAT uptake mod 0.329.
Screening [N-]=[N+]=CC(=O)CC(c1ccccc1)N1C(=O)c2ccccc2C1=O (stereo not given) returned SDO1 yeast rescue 0.61, Plk1 PBD FP 10.4, Pyk2 oligo antag 0.08 and PLK1 inh -12.4.
For Cc1ccc(NC(=O)NNC(=O)Cn2nc(-c3ccccc3)c(-c3ccccc3)c(C#N)c2=O)cc1 the results were SDO1 yeast rescue -0.33, Plk1 PBD FP 24.5, Pyk2 oligo antag 0.01, PLK1 inh -8.7, Cav32 inh -7.02* and DAT uptake mod 1.84.
Screening CCOc1ccc(NC(=O)CSc2nnc(Cc3cccn3C)n2-c2ccc(OC)cc2)cc1 returned SDO1 yeast rescue -0.3, Plk1 PBD FP -23.4, Pyk2 oligo antag -0.42, PLK1 inh -11.7, Cav32 inh -2.75 and DAT uptake mod 1.64.
For CC1CC1C(=O)Nc1nc(-c2cccs2)c(-c2cccs2)s1 (stereo not given) the results were SDO1 yeast rescue -2.05.
Screening CCn1c(SCC(=O)Nc2cc(C)on2)nnc1-c1c[nH]c2ccccc12 returned Cav32 inh -0.449 and DAT uptake mod 1.65.
For Cc1c(N=C2SCC(=O)N2/N=C/c2ccccc2)c(=O)n(-c2ccccc2)n1C the results were SDO1 yeast rescue 0.18.
O=C(NCCC1=CCCCC1)C(=O)NCC(c1ccco1)N1CCN(c2ccccc2F)CC1 (stereo not given) was read as SDO1 yeast rescue -0.85 and Pyk2 oligo antag 0.88.
Screening CC(C)Cn1c(N)c(C(=O)CSc2ncnc3sc4c(c23)CCCC4)c(=O)n(C)c1=O returned SDO1 yeast rescue -0.74.
For Nc1nc2ccccc2nc1N the results were SDO1 yeast rescue -0.18, Pyk2 oligo antag -0.25, Cav32 inh -0.00941 and DAT uptake mod -8*.
Fc1ccc(Cn2nnc(-c3ccc(CN4CCOCC4)cc3)n2)cc1 was read as SDO1 yeast rescue -1.76, Plk1 PBD FP 5.2, Pyk2 oligo antag -0.64, PLK1 inh 2.0 and DAT uptake mod -7.95*.
